Assay [1] is described as follows: qHTS assay for small molecule agonists of the p53 signaling pathway (AID 651631; calls by dose curve; also: nearly all actives have a fitted effect of over 15% in size). Put shortly:
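p53RE-bla HCT-116 cells; compounds 16 h, 37 °C; LiveBLAzer B/G FRET substrate 2 h RT; fluorescence intensity read-out, qHTS format.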
(qHTS replaces the single test concentration by a dilution series.)

Assay [2] in a line: qHTS assay for small molecules that induce genotoxicity in human embryonic kidney cells expressing luciferase-tagged ATAD5 (AID 651632). Also: nearly all actives have a fitted effect of over 15% in size. An outline of the steps: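 Cells were seeded at 2,000 per well, dosed with compound, and incubated 16 hr at 37C in 5% CO2. Luciferase activity was then quantified after a 30 min room-temperature incubation with Amplite.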
Assay [3] can be described thus: qHTS assay for small molecule agonists of the p53 signaling pathway - cell viability (AID 651633; calls by dose curve;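 also: p53RE-bla HCT reporter cells with a stable beta-lactamase p53 reporter; series mostly up to about 83 µM; nearly all actives have a fitted effect of over 30% in size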). An outline of the steps: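 Viability counter-read: CellTiter-Glo luminescence (30 min, room temperature) in the same p53RE-bla plates. These plates had been exposed to compounds for 16 h at 37 C.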
A short description of assay [4]: qHTS assay for small molecules that induce genotoxicity in human embryonic kidney cells expressing luciferase-tagged ATAD5 - cell viability (AID 651634; calls by dose curve; also: nearly all actives have a fitted effect of over 25% in size). An outline of the steps: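 Cells (HEK293T, luciferase-tagged ATAD5) are seeded at 2,000 per well, dosed with compound or DMSO vehicle, and incubated 15.5 hr at 37C and 5% CO2. CellTiter-Fluor is added for 30 min before fluorescence is measured.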

A short description of assay [5]: qHTS assay for small molecule disruptors of the mitochondrial membrane potential - cell viability (AID 720634; calls by dose curve;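 also: human HepG2 liver cancer cells; series mostly up to about 83 µM; nearly all actives have a fitted effect of over 20% in size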). An outline of the steps:
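Cytotoxicity was measured by ATP quantitation in HepG2 wells that had first been treated with compound for 1 hr and stained with m-MPI dye; CellTiter-Glo incubation was 30 min at room temperature.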

A short description of assay [6]: qHTS assay for small molecule disruptors of the mitochondrial membrane potential (AID 720635). Also: potency is read from the fitted curve at half-maximal effect. Put shortly: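 Mitochondrial membrane potential tracked with Mito-MPS dye, red aggregates (ex 540/em 590 nm) against green monomers (ex 490/em 535 nm). Compound treatment 1 hr at 37C, dye 30 min in HepG2.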
Assay [7] is described as follows: qHTS assay to test for compound auto fluorescence at 590 nm (red) in HepG2 cells (AID 720674). Put shortly: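 Red autofluorescence (Ex/Em 540/590 nm, Rose Bengal sodium equivalents) was measured in HepG2 cells, 2,000 per well in MEM plus 10% FBS, plated overnight at 37 C. Readings were taken 1 hr after adding 23 nL compound or DMSO, at 37 C and 5% CO2.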
A short description of assay [8]: qHTS assay to test for compound auto fluorescence at 535 nm (green) in HepG2 cells (AID 720675).
The nature of assay [9]: qHTS assay to test for compound auto fluorescence at 460 nm (blue) in HEK293 cells (AID 720678). An outline of the steps:
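HEK293 cells (2,000 per well, medium with 10% dialyzed FBS) attached for 4-5 hr at 37C, then received compound and stood overnight at 37C, 5% CO2. Blue fluorescence was read at Ex/Em 405/460 nm and expressed relative to triamterene.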

Assay [10] can be described thus: qHTS assay to test for compound auto fluorescence at 590 nm (red) in HEK293 cells (AID 720679). An outline of the steps:
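HEK293 cells (2,000/well, medium with 10% dialyzed FBS) attached for 4-5 hr at 37C, received 23 nL compound and were incubated overnight at 37C, 5% CO2. Red fluorescence was then read at 540/590nm Ex/Em, referenced to Rose Bengal sodium.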

Unmarked numbers belong to inactive results. Records with an inconclusive call do not appear. Calls of active or inactive are those of the source. Unless noted, calls follow the shape of the dose curve; as a rule, active = well fitted curve in the direction sought with a large enough effect in the repeat runs; inconclusive = weak or mixed curves; inactive = no such curve, though single readings can be large; an effect the other way counts as inactive or inconclusive.
% is scaled to controls: 0 for no effect and ±100 for the full control effect.

On to `Nc1cc(S(=O)(=O)O)ccc1O`, for which the Potency entry in assay [1], in assay [2] and in assay [6] was “inactive” throughout. In addition, the compound was classed as inactive in [3], in [4], in assay [5], in assay [7], in assay [8] and in assay [9]. Also, in [10], the compound was classed as inactive.

Regarding `CC(=O)c1c(C)cc(C(C)(C)C)cc1C`, the Potency result in assay [1], in assay [2] and in assay [6] was “inactive” each time. Further, the compound was classed as inactive in [3], in assay [4], in [5], in [7], in assay [8] and in [9]. Besides, the outcome in [10] was inactive.

For the compound `COC(=O)c1c(C)cc(O)c(C)c1O`, the Potency result in [1] and in [2] was “inactive” in each case. For the same compound, the compound was called inactive in assay [3], in assay [4], in assay [5], in [7], in assay [8] and in assay [9]. The call in assay [10] was inactive. For the same compound, the Potency in assay [6] is 12.2 µM (active).

With `CC(=O)Nc1ccc(S(=O)(=O)Nc2cc(C)on2)cc1`, the Potency entry in [1], in [2] and in [6] was “inactive” each time. Besides, the compound was called inactive in assay [3], in [4], in [5], in [7], in [8] and in assay [9]. Besides, the compound was called inactive in [10].

Consider `CC(C)CC(O)Cc1ccccc1` (stereo not given), for which the Potency entry in assay [1], in [2] and in assay [6] was “inactive” in each case. Moreover, the outcome in assay [3], in [4], in assay [5], in assay [7], in [8] and in [9] was inactive. Also, in assay [10], the compound was called inactive.

In the case of `CCCC(C)C(O)CC` (stereo not given), the Potency entry in [1], in assay [2] and in [6] was “inactive” each time. Moreover, the compound was classed as inactive in assay [3], in assay [4], in [5], in assay [7], in assay [8] and in [9]. Besides, the outcome in [10] was inactive.

Consider `CCCCCCCC(=O)N(C)C`, for which the Potency entry in [1], in [2] and in [6] was “inactive” throughout. Moreover, the compound was called inactive in assay [3], in assay [4], in [5], in assay [7], in assay [8] and in assay [9]. Also, the call in assay [10] was inactive.

Take `CCOCCOCCOC(C)=O`: the Potency entry in assay [1], in assay [2] and in assay [6] was “inactive” in each case. In addition, the compound was called inactive in assay [3], in [4], in [5], in [7], in assay [8] and in [9]. For the same compound, the call in assay [10] was inactive.

As for `O=CN1CCCCC1`, the Potency entry in [1], in [2] and in assay [6] was “inactive” in each case. Moreover, the compound was called inactive in assay [3], in assay [4], in assay [5], in assay [7], in assay [8] and in assay [9]. Moreover, the outcome in assay [10] was inactive.

Turning to `C=CCN1CCc2nc(N)sc2CC1`, the Potency entry in [1], in [2] and in assay [6] was “inactive” in each case. The outcome in assay [3], in assay [4], in assay [5], in [7], in [8] and in assay [9] was inactive. In addition, the compound was called inactive in assay [10].

Take `C/C=C(\C)C(=O)OC/C=C(\C)CCC=C(C)C`: the Potency entry in [1], in assay [2] and in assay [6] was “inactive” throughout. Besides, the outcome in assay [3], in assay [4], in assay [5], in assay [7], in [8] and in assay [9] was inactive. Further, in [10], the call was inactive.

`CCCC[O][Al]([O]CCCC)[O]CCCC`: the Potency result in [1], in assay [2] and in assay [6] was “inactive” each time. Further, the outcome in [3], in [4], in assay [5], in assay [7], in assay [8] and in [9] was inactive. The result in assay [10] was inactive.

Consider `CCCCN(CCCC)CCCCCCN(CCCC)CCCC`, for which the Potency entry in [1], in assay [2] and in assay [6] was “inactive” in each case. The call in assay [3], in assay [4], in assay [5], in [7], in [8] and in assay [9] was inactive. Moreover, the compound was classed as inactive in assay [10].

Take `Cc1cccc(N)n1`: the Potency entry in assay [1], in [2] and in [6] was “inactive” in each case. Besides, the outcome in assay [3], in assay [4], in assay [5], in assay [7], in assay [8] and in assay [9] was inactive. Besides, the result in assay [10] was inactive.

Turning to `c1coc(Cn2cccc2)c1`, the Potency result in [1], in assay [2] and in assay [6] was “inactive” throughout. The result in [3], in [4], in [5], in assay [7], in assay [8] and in assay [9] was inactive. For the same compound, the compound was classed as inactive in [10].

Consider `CCCCS`, for which the Potency result in assay [1], in [2] and in assay [6] was “inactive” each time. For the same compound, the compound was classed as inactive in assay [3], in [4], in [5], in [7], in assay [8] and in assay [9]. Besides, the result in [10] was inactive.

With `O=C(O)CCC(=O)Nc1ccc(S(=O)(=O)Nc2nccs2)cc1`, the Potency entry in [1], in assay [2] and in assay [6] was “inactive” in each case. In addition, the result in assay [3], in [4] and in assay [5] was inactive. In addition, in assay [7], the fluorescence, relative to Rose Bengal was -0.131% [at 18.6 µM]. Also, the fluorescence, % of fluorescein control in [8] was -0.003% [at 18.6 µM]. For the same compound, in assay [9], the fluorescence, % of triamterene is 0.029% [at 18.6 µM]. For the same compound, the fluorescence, % of fluorescent control in [10] was -0.0693% [at 18.6 µM].

With `C=COCCCCO`, the Potency result in assay [1], in assay [2] and in assay [6] was “inactive” each time. The compound was classed as inactive in assay [3], in assay [4], in assay [5], in assay [7], in assay [8] and in [9]. Besides, in assay [10], the outcome was inactive.

On to `Cc1ccc(NC(N)=O)cc1`, for which the Potency entry in assay [1], in assay [2] and in [6] was “inactive” in each case. For the same compound, the call in assay [3], in assay [4], in [5], in [7], in assay [8] and in assay [9] was inactive. In [10], the result was inactive.

Take `CCCCCCCCC1CO1` (stereo not given): the Potency entry in assay [1], in assay [2] and in [6] was “inactive” each time. Also, the compound was called inactive in assay [3], in assay [4], in assay [5], in assay [7], in assay [8] and in assay [9]. Besides, in assay [10], the call was inactive.

Regarding `C/C=C/C(=O)CCCC`, the Potency entry in assay [1], in [2] and in [6] was “inactive” throughout. The compound was called inactive in assay [3], in assay [4], in assay [5], in assay [7], in assay [8] and in assay [9]. In assay [10], the result was inactive.

As to `C=CC(C)(CCC=C(C)C)OC(=O)C(C)C` (stereo not given), the Potency result in assay [1], in [2] and in [6] was “inactive” in each case. In addition, the outcome in [3], in assay [4], in assay [5], in [7], in assay [8] and in assay [9] was inactive. Moreover, the compound was classed as inactive in assay [10].

`CCc1ccc(CC)cc1`: the Potency entry in assay [1], in assay [2] and in [6] was “inactive” each time. Also, the call in assay [3], in [4], in assay [5], in assay [7], in assay [8] and in [9] was inactive. Moreover, the result in [10] was inactive.

The record behind these values is PubChem BioAssay (Tox21).
